The results in this text go back to PubChem BioAssay AID1210 (NMMLSC, 2008).

Each structure is given as a SMILES string.

The target of this test is Estrogen receptor beta (Homo sapiens) (UniProt Q92731). Put plainly: ERbeta ligand binders by competition, primary screen, cell-based, Cos7 ERbeta-GFP, flow cytometry (AID 1210).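 Note: 0% = DMSO vehicle wells and 100% = complete loss of labeled estradiol signal.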 The note with it: fluorescent estrogen binding, ligand binding inhibition, at 0.1 µM, stronger effect = higher value.
Estrogen receptor beta (Homo sapiens), sequence (Q92731 whole entry, looked up): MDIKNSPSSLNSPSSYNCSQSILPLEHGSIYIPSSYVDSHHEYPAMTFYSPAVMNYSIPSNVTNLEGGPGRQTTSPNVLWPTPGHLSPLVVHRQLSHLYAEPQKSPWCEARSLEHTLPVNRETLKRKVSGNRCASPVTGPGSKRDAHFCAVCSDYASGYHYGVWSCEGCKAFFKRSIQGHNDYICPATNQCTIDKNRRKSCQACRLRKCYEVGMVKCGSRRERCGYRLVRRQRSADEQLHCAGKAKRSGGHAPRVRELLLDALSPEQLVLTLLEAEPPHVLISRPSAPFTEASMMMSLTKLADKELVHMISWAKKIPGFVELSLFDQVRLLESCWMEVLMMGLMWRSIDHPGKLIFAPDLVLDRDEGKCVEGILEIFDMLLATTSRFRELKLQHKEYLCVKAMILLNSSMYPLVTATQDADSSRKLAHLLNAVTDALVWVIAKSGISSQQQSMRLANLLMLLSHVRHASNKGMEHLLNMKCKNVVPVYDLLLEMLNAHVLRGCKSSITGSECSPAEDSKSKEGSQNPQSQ
The inhibition is the drop in the measured response relative to a control, in per cent. Take `COc1ccc(C2CC(c3ccccc3)=NN2C(=O)CSc2nccc(=O)[nH]2)cc1` (stereo not drawn): the inhibition is 37%.
Under `COC(=O)c1c(-c2ccncc2)csc1NC(=O)c1ccoc1C` stands 1%.
For `Cc1ccc(C)c(/C(O)=C2/C(=O)C(=O)N(CCN3CCOCC3)C2c2ccco2)c1` (stereo not drawn) the value was 17%; for `O=C(c1cccs1)N1N=C(c2ccccc2)CC1c1ccc(O)cc1` (stereo not drawn), 23%; for `NNc1nc2sc3c(c2c(=O)[nH]1)CCc1ccccc1-3`, 37%.
Under `c1coc(-c2nnc3sc(Cc4cccs4)nn23)c1` stands 53%; under `COc1cc2c3c(c1)/C(=C1/SC(NC(C)=O)=NC1=O)C(=O)N3C(C)(C)C=C2C`, 4%; under `COc1ccc(N=C2NC(=O)S/C2=C\c2ccc(N(C)C)cc2)cc1`, 4%.
In the case of `CCOc1ccc2nc(NC(=O)CCC(=O)c3cccs3)sc2c1`, the inhibition was 33%.
For `CCc1ccc2[nH]c(=O)c(C3C(C#N)=C(N)Oc4c3ccc3cccnc43)cc2c1` (stereo not drawn) the value was 36%; for `COc1ccc(Cl)cc1NC(=O)c1ocnc1C`, 3%; for `O=C(O)c1ccc2c(c1)C1C=CCC1C(c1cc3c(cc1Br)OCO3)N2` (stereo not drawn), 6%.
Turning to `O=C(O)C1OC(Oc2c(-c3ccc(O)c(O)c3)oc3cc(O)cc(O)c3c2=O)C(O)C(O)C1O` (stereo not drawn), the inhibition was found to be 2%.
Under `COc1cccc(C2Nc3c(F)cc(Br)cc3C3C=CCC32)c1OC` (stereo not drawn) stands 74%; under `FC(F)(F)c1ccc2c(c1)C1C=CCC1C(c1ccncc1)N2` (stereo not drawn), 51%; under `COc1ccc(NC(=O)CN(c2ccccc2)S(=O)(=O)N(C)C)cc1OC`, 15%.
Under `O=C(Nc1ccc2oc(-c3ccccc3F)nc2c1)c1cncc(Br)c1` stands 25%; under `N#Cc1ccc(-c2cccnc2)nc1SCC(=O)Nc1sc2c(c1C#N)CCC2`, 10%.
